In all, about 48,000 compounds went through this assay and about 13,000 (27%) showed an effect of 50% or more. This is one part of the list.
What follows are compounds tested on Wolbachia pipientis (assay: Anti-Wolbachia Cell-Based Screen). Conditions: 5 µM.
Format: functional
Design: scale not given: in the data most compounds retested in dose-response had high values

SMILES | Percent Effect [%]
Cc1nc(CN2C[C@@H]3CCCO[C@@H]3[C@H](NC(=O)CC3CC3)C2)cs1.O=C(O)C(F)(F)F | -2.843
Cc1cc(-c2nnn(CCC(N)=O)n2)ccc1F | -8.55
O=C(Cc1cccs1)N1CCCCC1c1ccn2ccnc2n1 (configuration not stated) | 83.71
COc1ccc(CN(C)CC(=O)NC2(C)CCS(=O)(=O)C2)cc1F (configuration not stated) | -5.934
CC(Cn1cncn1)NC(=O)NCC(C)(C)c1ccc(F)cc1 (configuration not stated) | 10.62
CN(C)C(C(=O)N1CCN(CC(F)(F)F)CC1)c1ccccc1F (configuration not stated) | -7.118
O=C(O)C(F)(F)F.O=C1CCCN1Cc1ncn2c1CN(Cc1cccs1)CCC2 | -6.025
CC(C)(C)NC(=O)C[C@@H]1CCNC[C@@H]1Cc1cc(C(C)(C)C)on1 | -4.858
COc1cc2cc3c(nc2cc1OC)OCCN(Cc1ccco1)C3 | 100
COCCCN1CC2(CCC1=O)CCN(Cc1cc(C)no1)CC2 | -12.58
CCCS(=O)(=O)N1C[C@@H]2CC[C@H](C1)N(Cc1cscn1)C2=O | -56.87
COc1ccccc1C1(CNc2ncc(S(N)(=O)=O)s2)CC1 | -5.545
O=C1NC(C(=O)NCc2cccnc2Oc2ccc(F)c(F)c2)CO1 (configuration not stated) | 103.5
O=C1CC2(CCN(Cc3ccoc3)CC2)CN1Cc1cc(F)cc(F)c1 | 87.88
Cc1nnc2ccc(NCC3(N4CCCCC4)CCOCC3)nn12 | -7.148
O=C(CN1CCOC1=O)N1CC[C@@H](c2ccc3ccccc3c2)[C@H](O)C1 | 1.475
Cc1ncnc2c1CCN(C(=O)c1ccncc1F)CC2.O=C(O)C(F)(F)F | -20.75
O=C(NCc1ccc(OCC2CC2)nc1)Nc1c(F)cccc1F | -3.933
NCC1CCCN(c2nc(-c3ccccc3)nc3c2CCNCC3)C1 (configuration not stated) | -16.76
Cc1cccc2[nH]c(C3CCCN(Cc4ccccc4C(=O)O)C3)nc12 (configuration not stated) | 94.13
CCc1ccc(C(=O)N2CCCN(Cc3csc(CC)n3)CC2)o1 | -14.26
O=C(CCNCc1cc(O)c2cc(F)ccc2n1)N1CCCC1 | 24.8
CN(C)C(=O)N1C[C@@H]2CC[C@H](C1)N(Cc1nnc(-c3ccco3)o1)C2 | 70.33
CC1(C)CN=C(N2CCN(CC3CCOC3)CC2)S1 (configuration not stated) | 102.4
Cc1ccc(CN2CCN(Cc3ccncc3)[C@@H]3CS(=O)(=O)C[C@@H]32)cc1 | 9.085
Cc1ccc(NC2CCN(C(=O)CC3CCCO3)CC2)nn1 (configuration not stated) | 6.763

SMILES | Percent Effect [%]
COCCO[C@H]1CCN(Cc2cccs2)[C@H]1Cc1cccnc1.O=C(O)C(F)(F)F.O=C(O)C(F)(F)F | -0.3476
CCOCC1CN(C(=O)c2cnoc2C)Cc2cn(CC3CC3)nc21 (configuration not stated) | -17.44
O=C1CCCCCN1CCC(=O)N1CCCC(c2ccn[nH]2)C1 (configuration not stated) | 2.164
NC(=O)NCCC(=O)NCc1cccnc1N1CCc2ccccc2C1 | 5.248
Cc1nc2n(n1)CC(NCCc1cccs1)CC2 (configuration not stated) | 7.216
O=C(CN(Cc1cccs1)C1CCS(=O)(=O)C1)NC1CCCCC1 (configuration not stated) | 14.98
Cc1cc(CN2CCC3(CC2)COC(COCC2CC2)C3)no1.O=C(O)C(F)(F)F (configuration not stated) | 95.48
COc1cc2c(cc1CN1CCCCC1CN1CCOCC1)CCC2 (configuration not stated) | 26.24
CN(Cc1cccnc1)CC1CCCN1c1cccnn1 (configuration not stated) | -2.765
CCc1ccc(CNC[C@H]2C[C@@H](CO)N(C)[C@H]2c2ccccc2F)o1 | -16.71
CNC(=O)c1ccc(CN2CCC(N(C)Cc3noc(C)n3)C2)cc1 (configuration not stated) | 12.29
Fc1cnc(N2CCO[C@H]3[C@H](OCCN4CCCC4)CC[C@@H]32)nc1.O=C(O)C(F)(F)F | 101.9
COC(=O)c1cccc(NC(=O)CN2CCN(S(C)(=O)=O)CC2)c1 | 0.7545
CCN1Cc2cc(F)ccc2N(CC(O)C(F)(F)F)CCC1=O (configuration not stated) | 105.6
CCn1ncc2c1C(COC)CN(Cc1cccnc1)C2.O=C(O)C(F)(F)F.O=C(O)C(F)(F)F.O=C(O)C(F)(F)F (configuration not stated) | 103
CCOc1ccccc1C(CC(=O)Nc1ccccc1)NC(C)=O (configuration not stated) | -7
CC(O)(CNC(=O)c1cccnc1-n1cccn1)c1cccs1 (configuration not stated) | 100.2
Cc1ccc(NC2CCN(C(=O)COCC(F)(F)F)CC2)nn1 | -5.027
O=C(Nc1ccc(F)cc1)C1CNCCN1C(=O)CCO (configuration not stated) | -8.613
CCn1ccc(NC(=O)CCc2c(C)noc2C)n1 | 94.65
CCN(C)CC1CCN(C(=O)NCCC2Cc3ccccc3C2)C1 (configuration not stated) | -23.1
O=C(CC1CC1)N[C@@H]1CN(C(=O)c2ccsc2)C[C@@H]2CCCO[C@@H]21 | 100.4
Cc1ccc2nc(CN3CCCCC3CCn3cccn3)cn2c1 (configuration not stated) | 89.18
CC(C)Cc1cc(C(=O)N2CCCN(c3cccnn3)CC2)[nH]n1 | -1.538
CCc1nc2n(n1)CC(NCc1ncc(-c3ccccc3)o1)CC2 (configuration not stated) | -4.969
COc1cc(CNCc2ccco2)ccc1OCCO.Cl | -24.56

Reference: ChEMBL document CHEMBL3988442, “University of Dundee, Small-Polar-MMV Screening Library” (2021)
